GDH-TPI counter – GDH-TPI coupling enzyme inhibitors, primary screen, artefact control for M. tuberculosis FBA inhibitor project, biochemical, absorbance, full deck; GDH-TPI coupled enzyme counterscreen, NADH absorbance; inhibition, % at 4.8 µM; 1.2% of 360,000 active; AID 588335, 2011; in the data active = inhibition above about 30%
RecA splice inh – Mtb RecA intein splicing inhibitors, primary screen, biochemical, fluorescence, HTS. Protein RecA (Mycobacterium tuberculosis (strain ATCC 25618 / H37Rv)), P9WHJ3. cell-free RecA intein splicing. inhibition, % (no concentration beside the values). 0.75% of 290,000 active; in the data active = inhibition above about 30%
Mtb FBA inh – Mtb FBA enzyme inhibitors, primary screen, biochemical, fluorescence, strain H37Rv; Fructose-bisphosphate aldolase (Mycobacterium tuberculosis (strain ATCC 25618 / H37Rv)), …; purified M. tuberculosis FBA, fluorescence read-out; inhibition, % at 1 µM; 2.3% of 360,000 active; AID 588726, 2011; in the data active = inhibition above about 27%
Target sequence (P9WQA3 whole entry, looked up): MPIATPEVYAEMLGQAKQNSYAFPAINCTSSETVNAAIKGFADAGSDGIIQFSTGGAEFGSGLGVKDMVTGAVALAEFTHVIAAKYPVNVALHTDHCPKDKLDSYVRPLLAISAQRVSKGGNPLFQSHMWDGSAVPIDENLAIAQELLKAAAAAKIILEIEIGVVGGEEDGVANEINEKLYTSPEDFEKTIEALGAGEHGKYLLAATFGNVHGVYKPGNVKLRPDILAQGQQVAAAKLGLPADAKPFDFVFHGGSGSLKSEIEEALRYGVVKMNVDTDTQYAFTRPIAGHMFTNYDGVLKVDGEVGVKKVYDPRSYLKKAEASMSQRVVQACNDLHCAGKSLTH
BJeLR viability – MLPCN primary cell-based screen for lethality selective to Ras in HRASV12 cells; BJeLR (HRASV12) viability, CellTiter-Glo ATP luminescence, 48 h; inhibition, % (no concentration beside the values); 0.17% of 300,000 active; AID 1554, 2009; in the data active = inhibition above about 50%
PrPC TRFRET – inhibitors of human cell surface prion protein PrPC, primary screen, cell-based, TR-FRET; Major prion protein (Homo sapiens), P04156; TR-FRET read-out; inhibition, % at 13.8 µM; 0.43% of 370,000 active; AID 720596, 2013; in the data active = inhibition above about 24%
Of the large screens only hits and unclear results are named; the others gave an inactive call. The list is not random: actives were taken first. Their share in the collection is about 4.2%.

CC1(C)Cc2ccccc2-c2nnc(SCC(=O)Nc3ccc4c(c3)OCO4)n21	PrPC TRFRET 26
NC(=O)C1CCN(c2nc(-c3ccc4c(c3)CCO4)cs2)CC1	none (no result: GDH-TPI counter, RecA splice inh, Mtb FBA inh, BJeLR viability)
COCCNc1nc(N)c([N+](=O)[O-])c(NCC2CCCO2)n1 (centres undefined)	GDH-TPI counter 37.9
COc1cc(-c2c(C(=O)c3ccccc3)[nH]c(N)c2C(=O)NCCc2c[nH]c3ccccc23)ccc1F	none (no result: GDH-TPI counter, RecA splice inh, Mtb FBA inh, BJeLR viability)
CN(CCc1ccccn1)C(=O)c1cc2ccccn2n1	none (no result: GDH-TPI counter, RecA splice inh, Mtb FBA inh, BJeLR viability)
O=c1[nH]cnc2ncc(-c3ccc(O)cc3)nc12	none
Cc1ccc(N/C(N)=N/c2nc(C)cc(N3CCCCC3)n2)c(C)c1	PrPC TRFRET 45
O=C(N/N=C/c1ccc2c(c1)OCO2)c1ccc(Br)o1	GDH-TPI counter 47
O=C(c1ccccc1)c1cnc(Nc2ccccc2Cl)s1	GDH-TPI counter 31 (no result: PrPC TRFRET)
COc1ccc(-c2cnnc(N/N=C/c3ccc(O)cc3)n2)cc1	GDH-TPI counter 34
C[N+](C)(C)CCCCCC[N+](C)(C)C	none
COCCCNC(=S)N(CCCO)Cc1cc2cc3c(cc2[nH]c1=O)OCO3	GDH-TPI counter 32 (no result: RecA splice inh)
Cc1ccc(NC(=S)NNC(=O)CSc2nnc(-c3ccc(C)cc3)n2C2CCCCC2)cc1	none (no result: GDH-TPI counter, RecA splice inh, Mtb FBA inh, BJeLR viability)
COc1cc(/C=N/NC(=O)/C(=C\c2ccc3c(c2)OCO3)NC(=O)c2ccccc2)ccc1O	GDH-TPI counter 47
COc1cccc(/C=C2\CC3(OC(=O)c4ccco4)CCCN2C3)c1 (centres undefined)	none (no result: GDH-TPI counter, RecA splice inh, Mtb FBA inh, BJeLR viability)
O=[N+]([O-])c1ccc(Sc2nnnn2-c2ccccc2)nc1	RecA splice inh 57.9 (no result: GDH-TPI counter, Mtb FBA inh)
Cc1ccc(CC(=O)NCCCn2ccnc2)cc1	none
Cc1nnc(N/N=C/c2ccc(-c3ccccc3F)o2)n1N	none
CCCCOc1ccc(C(=O)C(CN2CCOCC2)c2ccccc2)cc1 (centres undefined)	RecA splice inh 32
Cc1nc(N2CCN(C(=O)C3CCCCC3)CC2)c2c3c(sc2n1)CCCC3	none (no result: GDH-TPI counter, RecA splice inh, Mtb FBA inh, BJeLR viability)
COC(=O)[C@H]1C[C@@]2(C)c3ccccc3N(S(=O)(=O)c3ccccc3)[C@H]2N1C(=O)CNC1CCCCC1	none (no result: GDH-TPI counter, RecA splice inh, Mtb FBA inh, BJeLR viability)
CC(C)(C)CC(=O)Nc1cccc(-c2cn3cccnc3n2)c1	Mtb FBA inh active
CC(C)C(=O)N1CC[C@H]2[C@H](CCCN2Cc2cc(F)cc(F)c2)C1	none (no result: GDH-TPI counter, RecA splice inh, Mtb FBA inh, BJeLR viability)
CC(/C=N\NC(=O)CN1CCN(Cc2ccccc2)CC1)=C\c1ccco1	GDH-TPI counter 53
N#Cc1nc(-c2cccs2)oc1N1CCOCC1	Mtb FBA inh active
c1cnn2c(-c3ccc4c(c3)CCO4)cnc2c1	none (no result: RecA splice inh, BJeLR viability)
CCOc1cc(/C=C2/C(=O)N(c3ccccc3)N=C2C)ccc1OC(=O)c1cccs1	none (no result: PrPC TRFRET)
COc1ccccc1/C=C\C=N\NC(=O)CCn1nnc2ccccc21	GDH-TPI counter 38.1
CCC(=O)c1ccc(OC(=O)c2cccs2)cc1	RecA splice inh 32
CCOc1ccccc1C(=O)N[C@H](C(=O)Nc1nc2c(s1)CCCC2)C(C)C	none
Cc1cc(N2CCN(C)CC2)nc2ccc(NC(=S)NC3CC3)cc12	GDH-TPI counter 34.8
CC(C)CNC(=O)OCc1cn(Cc2ccccc2C(F)(F)F)nn1	none (no result: GDH-TPI counter, RecA splice inh, Mtb FBA inh, BJeLR viability)
CC1=NN(c2ccccc2)C(=O)/C1=C\c1cn(C)c2ccccc12	RecA splice inh 38.9
O=c1[nH]c(=S)n(-c2ccc(F)cc2)c(O)c1/C=N/N1CCOCC1	GDH-TPI counter 31
COc1cc(C(=O)C(=O)c2ccc(O)c(OC)c2)ccc1O	GDH-TPI counter 35
CCCN(CCC)CCCNC(=S)Nc1ccc2nc(N3CCN(CC)CC3)cc(C)c2c1	none
Cc1n[nH]c(C)c1S(=O)(=O)NCCc1ccccc1	none (no result: GDH-TPI counter, RecA splice inh, Mtb FBA inh, BJeLR viability)
CC(C)n1nnnc1C1(C)CCSCC(=O)N1Cc1cccc(C(F)(F)F)c1 (centres undefined)	none (no result: GDH-TPI counter, RecA splice inh, Mtb FBA inh, BJeLR viability)
CC1(C)Cc2ccccc2-c2nc(NCCCO)n(-c3ccccc3)c(=O)c21	Mtb FBA inh 198.2
C=CCN(CC=C)C(=S)NC(=O)/C=C/c1ccccc1	none
N#CC1=C(N)Oc2n[nH]c(-c3cccs3)c2C1c1ccoc1 (centres undefined)	RecA splice inh 85
Cc1ccc(CN2CCCCC(NC(=O)C(C)(C)C)C2=O)cc1 (centres undefined)	none (no result: GDH-TPI counter, RecA splice inh, Mtb FBA inh, BJeLR viability)
CC(C)(C)OC(=O)N/N=C/c1ccc(N2CCOCC2)s1	GDH-TPI counter 35
COc1cc(C=Nn2c(-c3n[nH]c4c3CCC4)n[nH]c2=S)ccc1OCc1ccccc1	none (no result: GDH-TPI counter, RecA splice inh, Mtb FBA inh, BJeLR viability)
COc1ccc(CCn2c(=N)c(C(=O)NCC3CCCO3)cc3c(=O)n4cccc(C)c4nc32)cc1 (centres undefined)	none
COP(=O)(OC)C(NC(=O)OCc1ccccc1)C(C)C (centres undefined)	none (no result: GDH-TPI counter, RecA splice inh, Mtb FBA inh, BJeLR viability)
COc1ccc(N=c2oc3cc(O)ccc3cc2C(=O)NCC2CCCO2)cc1 (centres undefined)	Mtb FBA inh 190
CC1(C)CC(=O)c2c(nc(SCC(=O)Nc3nsc(-c4ccccc4)n3)c(C#N)c2-c2ccccc2)C1	BJeLR viability 59
COc1ccccc1/C=C/C=N/NC(=O)c1cccs1	GDH-TPI counter 45.2
COCCCNC(=S)N(CCCO)Cc1cc2cc3c(cc2[nH]c1=O)OCCO3	none
COCCNc1cc(C)nc2c3c(C)cc(C)nc3nn12	Mtb FBA inh active
CCC(=O)OCOc1ccc(/C=C2/CCC(CN(C)C)C2=O)cc1 (centres undefined)	GDH-TPI counter 31.9 (no result: RecA splice inh, BJeLR viability)
N#Cc1ccc(/C=C2\CC3(OC(=O)C4CCCCC4)CCCN2C3)cc1 (centres undefined)	none (no result: GDH-TPI counter, RecA splice inh, Mtb FBA inh, BJeLR viability)
COc1cc(OC)cc(-c2c(C#Cc3ccsc3)c3cc(-c4ccc5c(c4)OCO5)ccc3n2C)c1	GDH-TPI counter 39 (no result: RecA splice inh, BJeLR viability)
CCn1cc(/C=C(\NC(=O)c2ccccc2Cl)C(=O)N2CCN(C)CC2)c2ccccc21	GDH-TPI counter 39
O=C(N/N=C/c1c[nH]c2ccccc12)c1cc(Br)ccc1O	GDH-TPI counter 31.3
CCN=c1scc(C)n1/N=C/c1cc(Br)c(O)c(OC)c1	GDH-TPI counter 32
Cc1cccc(CNC(=S)OC2CCC23CCC(c2ccccc2)CC3)c1 (centres undefined)	none (no result: GDH-TPI counter, RecA splice inh, Mtb FBA inh, BJeLR viability)

Screening results (PubChem BioAssay)
